The structures appear in SMILES notation. Calls of active or inactive are those of the source.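 The calls were made as follows: active = dose fit with top-dose inhibition above 36% and EC50 error under a fifth of EC50, and EC50 under 30 µM; inactive = the rest.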

This experiment deals with Integrin alpha-4 (Homo sapiens) (UniProt P13612). Put plainly: inhibitors of fluorescent LDV binding to VLA-4 – cell-based, plate-based, flow cytometry, set 2, orthogonal assay, dose response (AID 588446). The note with it: cells, LDV-FITC binding displacement; series mostly up to 66.7 µM. (In flow cytometry, cells or beads pass a laser one at a time.)
Integrin alpha-4 (Homo sapiens), sequence (P13612 whole entry, looked up): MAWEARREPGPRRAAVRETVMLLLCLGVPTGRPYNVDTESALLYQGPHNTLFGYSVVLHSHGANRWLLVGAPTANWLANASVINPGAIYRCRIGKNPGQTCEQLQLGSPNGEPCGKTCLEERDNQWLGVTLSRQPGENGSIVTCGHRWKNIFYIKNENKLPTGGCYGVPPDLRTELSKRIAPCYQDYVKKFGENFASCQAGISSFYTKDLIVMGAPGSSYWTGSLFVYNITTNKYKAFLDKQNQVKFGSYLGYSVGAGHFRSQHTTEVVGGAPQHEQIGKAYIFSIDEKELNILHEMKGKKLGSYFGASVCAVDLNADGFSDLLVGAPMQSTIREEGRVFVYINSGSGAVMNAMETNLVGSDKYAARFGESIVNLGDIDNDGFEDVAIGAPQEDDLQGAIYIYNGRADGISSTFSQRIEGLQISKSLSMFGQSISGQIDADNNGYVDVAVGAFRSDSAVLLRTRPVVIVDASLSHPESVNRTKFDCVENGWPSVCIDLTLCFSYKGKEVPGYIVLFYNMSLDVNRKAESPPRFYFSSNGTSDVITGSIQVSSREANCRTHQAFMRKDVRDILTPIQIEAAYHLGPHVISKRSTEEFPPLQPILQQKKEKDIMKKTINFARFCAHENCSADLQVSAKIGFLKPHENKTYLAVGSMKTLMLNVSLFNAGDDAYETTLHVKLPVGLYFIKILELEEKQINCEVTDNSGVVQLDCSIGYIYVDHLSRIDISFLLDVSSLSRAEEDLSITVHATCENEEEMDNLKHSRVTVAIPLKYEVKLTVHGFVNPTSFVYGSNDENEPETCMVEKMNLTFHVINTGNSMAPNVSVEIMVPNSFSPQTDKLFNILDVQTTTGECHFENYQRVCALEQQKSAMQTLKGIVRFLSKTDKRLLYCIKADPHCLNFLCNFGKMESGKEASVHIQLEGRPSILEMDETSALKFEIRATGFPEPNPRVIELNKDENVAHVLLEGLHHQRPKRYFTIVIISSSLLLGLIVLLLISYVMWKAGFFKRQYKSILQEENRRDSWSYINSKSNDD
As to `O=C(c1ccc(OCCN2CCCCC2)cc1)c1c(-c2ccc(O)cc2)sc2cc(O)ccc12`, the result was inactive.

In the case of `Cc1oc(-c2cccs2)nc1CN1C(=O)C2CC=CCC2C1=O` (centres undefined), the outcome was inactive.

Turning to `Cc1ccc(C)n1-c1ccc(C(=O)N(C)Cc2ccco2)cc1`, the outcome was inactive.

`CN1CC(c2nc3ccccc3n2CCOc2ccccc2)CC1=O` (centres undefined): the call was inactive.

On to `COCC(=O)N1CCC2(CCCN(CCc3ccccc3)C2=O)C1` (centres undefined), for which the result was inactive.

Take `CC(=O)N(C)Cc1nc2ccccc2n1CCOc1ccc(C)cc1`: the compound was called inactive.

For `CCOc1ccccc1N1CC(c2nc3ccccc3n2C)CC1=O` (centres undefined), the outcome was inactive.

Consider `COc1ccccc1Cn1c(C2CC(=O)N(C)C2)nc2ccccc21` (centres undefined), for which the result was inactive.

Consider `CCn1c(C2CC(=O)N(CCc3ccccc3)C2)nc2ccccc21` (centres undefined), for which the result was inactive.

As to `Cc1cc(C(=O)N2CCCC2c2nc3ccccc3s2)on1` (centres undefined), the call was inactive.

In the case of `Cc1nc2ccccc2n1CCc1noc(COc2ccccc2)n1`, the call was inactive.

For `COCCn1c(C2CC(=O)N(Cc3ccco3)C2)nc2ccccc21` (centres undefined), the compound was called inactive.

Take `CCN1CC(c2nc3ccccc3n2Cc2ccccc2)CC1=O` (centres undefined): the outcome was inactive.

Consider `COCCn1c(C2CC(=O)N(c3cccc(C)c3)C2)nc2ccccc21` (centres undefined), for which the result was inactive.

With `COc1cc(OCc2ccccc2)ccc1CN1CCN(C)CC1`, the outcome was inactive.

Turning to `Cn1cc(C(=O)N2CCCC2c2nc3ccccc3s2)cn1` (centres undefined), the compound was classed as inactive.

On to `O=C1C2CC=CCC2C(=O)N1Cc1csc(Cc2ccccc2)n1` (centres undefined), for which the compound was called inactive.

Consider `Cc1ccc(-c2nc(CN3C(=O)C4CC=CCC4C3=O)cs2)cc1` (centres undefined), for which the compound was classed as inactive.

For the compound `COCCn1c(C2CC(=O)N(c3ccccc3C)C2)nc2ccccc21` (centres undefined), the compound was classed as inactive.

As to `CCOCCn1c(C2CC(=O)N(c3ccccc3)C2)nc2ccccc21` (centres undefined), the compound was classed as inactive.

As for `COc1ccc(-c2nn(Cc3ccccc3)cc2C(=O)N2CCC2)cc1`, the call was inactive.

Take `CSc1ccccc1OCc1cc(C(=O)N2CCCC2)no1`: the result was inactive.

With `CN(Cc1ccco1)C(=O)c1ccc(-n2cnc3ccccc32)cc1`, the result was inactive.

In the case of `CCN1CC(c2nc3ccccc3n2CCOc2ccccc2)CC1=O` (centres undefined), the compound was classed as inactive.

Take `Cc1nc(C)c(C(=O)N2CCCC2c2nc3ccccc3s2)s1` (centres undefined): the compound was called inactive.

In the case of `CCn1c(C2CC(=O)N(c3ccccc3OC)C2)nc2ccccc21` (centres undefined), the call was inactive.

For `Cc1cc(C(=O)N2CCCC2c2ccc3c(c2)OCCO3)sc1C` (centres undefined), the compound was classed as inactive.

For the compound `COc1ccccc1N1CCN(CC(=O)c2ccc(F)cc2)CC1`, the call was inactive.

Consider `COc1ccc(C2CCCN2C(=O)c2sccc2C)cc1OC` (centres undefined), for which the compound was classed as inactive.

For the origin of these results see PubChem BioAssay AID588446 (NMMLSC, 2011).
